Laboratory results as given in PubChem BioAssay (Tox21).
Inconclusive results are not listed. A number with no mark means an inactive call. Activity calls are given as the source filed them. Calls follow the shape of the dose curve; as a rule, active = well fitted cell-killing curve with a large enough effect in the repeat runs; inconclusive = weak or mixed curves, or effect the other way; inactive = flat fitted curve, though single readings scatter.

assay: Nuclear factor erythroid 2-related factor 2/antioxidant responsive element (Nrf2/ARE) small molecule agonists: qHTS cell viability counter screen in human keratinocytes (AID 1919968); conditions: KeratinoSens HaCaT ARE cells viability, CellTiter-Fluor, 24 h; series mostly up to 92.4 µM; activity change, negative = cytotoxicity: at the top concentration; also: nearly all actives have a fitted effect of over 55% in size
Text: U.S. Tox21 Program National Center for Advancing Translational Sciences [NCATS] Division of Preclinical Innovation [DPI] U.S. Environmental Protection Agency [EPA] National Institutes of Environmental Health Sciences [NIEHS] National Toxicology Program [NTP] U.S. Food and Drug Administration [FDA] Tox21 Assay Overview: Oxidative stress has been implicated in the pathogenesis of a variety of diseases ranging from cancer to neurodegeneration. The antioxidant response element (ARE) signaling pathway plays an important role in the amelioration of oxidative stress. The KeratinoSens (Givaudan, Switzerland) is an in vitro test method which quantifies luciferase induction as a measure of activation of Keap1-Nrf2-antioxidationt/electrophile response element (ARE) dependant pathway in HaCaT human keratinocytes stably transfected with a selectable plasmid. The KeratinoSens assay is a cell-based assay with a reporter cell line to detect potential skin sensitizers by their ability to induce the Nrf2/ARE-response. The activation of the report gene under culture conditions can be detected by ONE-Glo Luciferase Assay System (Promega, Madison, WI). This cell line has been used to screen the Tox21 10K compound library to identify agonists that induce oxidative stress. The cytotoxicity of the Tox21 compound library against the KS-ARE cell line was tested in parallel by measuring the cell viability using CellTiter- Fluor assay system (Promega, Madison, WI) in the same wells.
Tox21 Assay Protocol Summary: HaCaT derived cell line KeratinoSens were dispensed at 1,500 cells/5uL/well in 1536-well white wall/solid bottom plates using a Multidrop Combi (ThermoFisher Scientific, Waltham, MA) dispenser. After the assay plates were incubated at 37 C/5% CO2 for 5 h, 23 nL of compounds dissolved in DMSO, positive controls or DMSO only was transferred to the assay plate by a pintool workstation (Kalypsys, San Diego, CA). The plates were incubated at 37 C/5% CO2 for 23 h, followed by addition of 1uL/well of CellTiter-Fluor reagent into the assay plates using a Flying Reagent Dispenser (Aurora Discovery, San Diego, CA) for cell viability readout that measures cytotoxicity. After 1 h incubation at 37 C/5% CO2 the fluorescence intensity was measured using a ViewLux (PerkinElmer, Shelton, CT) plate reader.
% is scaled to controls: 0 for no effect and ±100 for the full control effect.

Compound | activity change, negative = cytotoxicity | Potency
O=C(O)CCc1ccccc1 | -1.97% | –
CC(C)=CCC[C@H](C)CC=O | 0.617% | –
CCC(=O)CC | -4.4% | –
CNCCO | 2.4% | –
CN(C)CCCN(C)CCCN(C)C | 1.39% | –
CC(=O)N(c1onc(C)c1C)S(=O)(=O)c1ccc(N)cc1 | 0.329% [at 42.5 µM] | –
CO/N=C(/C(=O)N[C@@H]1C(=O)N2C(C(=O)O)=C(COC(N)=O)CS[C@H]12)c1ccco1 | 0.695% | –
O=C1CCC(=O)N1 | 0.0722% | –
NC(=O)c1ccccc1Cl | 1.55% | –
NC(=O)NC1N=C([O][Al])NC1=O (stereo not given) | 0.787% [at 42.5 µM] | –
c1ccc(SCCSc2ccccc2)cc1 | -0.114% | –
CC(C)(CO)[C@@H](O)C(=O)NCCC(=O)O | 1.18% | –
CC1(C)[C@@H]2CC[C@@]1(C)[C@H](O)C2 | 0.068% | –
O=C1CC2CC1C1CCCC21 (stereo not given) | 3.09% | –
CCCCCCCC(=O)[O-].CCCCCCCC(=O)[O-].[Zn+2] | -0.7% [at 42.5 µM] | –
O=C(c1ccc2c(c1)C(=O)OC2=O)c1ccc2c(c1)C(=O)OC2=O | 1.53% | –
FC(F)(F)/C(=N\OCC1OCCO1)c1ccc(Cl)cc1 | 13.3% | –
CC(C)c1ccccc1O | -1.19% | –
CC(C)(O)Cc1ccccc1 | -0.0168% | –
O=c1c(-c2ccc(O)cc2)coc2cc(O)ccc12 | – | inactive

Compound | activity change, negative = cytotoxicity | Potency
O=C(O)[C@H](O)[C@@H](O)[C@H](O[C@@H]1O[C@H](CO)[C@H](O)[C@H](O)[C@H]1O)[C@H](O)CO | 3.07% [at 42.5 µM] | –
OCc1c2ccccc2cc2ccccc12 | -0.971% | –
CCN(CC)C(=O)C1CN2CCc3cc(OC)c(OC)cc3C2CC1OC(C)=O (stereo not given) | -3.88% [at 42.5 µM] | –
CC(=O)CC(C)(C)C1CCCCC1 | 6.48% | –
CC1(C)O[C@H]2CC(=O)OC[C@]23[C@H]2CC[C@@]4(C)[C@H](c5ccoc5)OC(=O)[C@H]5O[C@]54[C@]2(C)C(=O)C[C@@H]13 | 3.62% [at 42.5 µM] | –
COC(=O)Cc1cccc2ccccc12 | -2.3% | –
O=S(=O)(O)CCCN1CCOCC1 | -5.7% | –
C=C(C)C(=O)OCCC(F)(F)C(F)(F)C(F)(F)C(F)(F)C(F)(F)C(F)(F)F | 2.46% | –
Clc1cc(Cl)c(Cl)c(Cl)c1Cl | 3.75% | –
CC(=O)OC/C=C(\C)CC/C=C(\C)CCC=C(C)C | – | inactive
CCOCCOCCOCC | -0.0731% | –
CCN(C=O)CC | 2.02% | –
F[Si-2](F)(F)(F)(F)F | 3.28% | –
O=C1c2c(O)ccc(Nc3ccc(CCO)cc3)c2C(=O)c2c([N+](=O)[O-])ccc(O)c21 | -19.5% | –
O=c1n(CCO)c(=O)n(CCO)c(=O)n1CCO | 3.84% | –
SCCSCCS | 2.37% | –
CC[C@@H]1C[C@H](N(Cc2cc(C(F)(F)F)cc(C(F)(F)F)c2)C(C)=O)c2cc(C(F)(F)F)ccc2N1C(=O)OC(C)C | 15% | –
NCCNCCNCCNCCN | – | inactive
Cc1ccc(C2OC[C@@H]3OC(c4ccc(C)cc4)O[C@H]([C@H](O)CO)[C@@H]3O2)cc1 (stereo not given in full) | 0.979% | –
CN(C1CCCCC1)S(=O)(=O)c1ccccc1N | 0.295% | –
